Assay outcomes: PubChem BioAssay, National Center for Advancing Translational Sciences (NCATS)
Marburg entry inh: blocks Marburg virus binding to or entry into cells; Marburg virus pseudotyped entry inhibition, cell reporter; Potency, µM (highest dose often 37.8 µM), without a hit: at the top dose activity change, negative = inhibition, usual class: inhibitors; hit rate 1.8% among 300,000; calls by dose curve; tested in HEK293 cells; also: potency is read from the fitted curve at half-maximal effect
HCV inh: HCV inhibition; Huh7.5.1 HCVcc-Cre infection, luciferase reporter, 44 h; Potency, µM (series often up to 41.8 µM), inactives show top-dose activity change, negative = inhibition, usual class: inhibitors; hit rate 3.4% among 340,000; AID 651820; active = well fitted inhibition curve with a large enough effect; inconclusive = small, poorly fitted or top-dose-only effect, or another doubt; inactive = no such curve, though single readings can be large or run the other way; also: potency is read from the fitted curve at half-maximal effect
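Luciferase read-out (15 sec integration) after a 15 min room-temperature substrate step quantifies HCVcc-Cre infection. Cells, 1,000 per well, had compound added 4 h post-plating, then virus at ~0.5 moi, and were cultured 44 h.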
Lassa entry inh: Lassa virus entry inhibition; Lassa virus pseudotype entry inhibition, cell reporter; Potency, µM (doses to about 37.9 µM), without a hit: at the top dose activity change, negative = inhibition, usual class: inhibitors; hit rate 1.2% among 300,000; calls by dose curve; tested in HEK293 cells; also: potency is read from the fitted curve at half-maximal effect; nearly all actives have a fitted effect of over 50% in size
FMDV antiviral: blocks foot and mouth disease virus. AID 1159524. Potency, µM (series often up to 57.9 µM), inactives show at the top dose activity change, negative = inhibition, actives largely listed as inhibitors. FMDV antiviral cell-based qHTS. hit rate 1.2% among 410,000; calls by dose curve; tested in HEK293T cells; also: read-out not given here; potency is read from the fitted curve at half-maximal effect; nearly all actives have a fitted effect of over 45% in size
HCMV inh: inhibitors of human cytomegalovirus; HFF cells, HCMV-luciferase reporter, 72 h; stronger effect = lower value; activity change, negative = inhibition, % at 57.5 µM; hit rate 4.5% among 410,000; in the data active = activity change below about -60%; inconclusive = no clear call, values can overlap the other calls; inactive = above about -39%
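Two compound doses tested in HFFs infected with HCMV-luciferase, MOI 1 PFU/cell, 72 h at 37C. Lysate luminescence read with OneGlo; data normalized against buffer-only and 10uM Salinomycin inhibitor controls.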
An asterisk follows results filed as active; u = inconclusive; x = no result given; [ ] = remark or other dose. Most compounds without a hit are left out; they make up all but 7.9% or so of the library. % is scaled to controls: 0 for no effect and ±100 for the full control effect.

SMILES | Marburg entry inh | HCV inh | Lassa entry inh | FMDV antiviral | HCMV inh
COC(=O)[C@@H]1CCCN1C(=O)c1c(OC)cc(=O)n2c1CCN(Cc1cc(OC)ccc1F)CC2 | x | x | x | 3.2% | x
COc1cc(OC)c(OC)cc1CN1CCC(n2cc(C(=O)N3CCCCC3)nn2)CC1 | x | x | x | -9.1% | x
CCN1CCN(CCCNC(=O)c2ccc3c(Cl)c4c(nc3c2)CCCC4)CC1 | u | u | u | -17.0% | -83.2*
CCOC(=O)c1ccc(NC(=O)c2ccc3c(c2)C(=O)N(CC2CCCO2)C3=O)cc1 (stereo not drawn) | 26.2% | 1.4% | -3.7% | 28.2µM* | -16.4
Cc1sc2c(c1C)c(=O)n(CCc1ccccc1)c(=O)n2Cc1cccc(F)c1 | -0.8%[46.1 µM] | x | -0.6%[46.1 µM] | u | -17.6
Cc1ccc(S(=O)(=O)Nc2cc(C)c(O)cc2C)cc1 | u | -4.6% | -13.4%[46.1 µM] | -3.3% | -75.6*
O=C(Cn1cc([N+](=O)[O-])cn1)NCc1cc2ccccc2[nH]1 | 1.0% | 12.0% | -20.3% | -21.5% | 12.2
CCN(CC)C(=O)Cn1cc(S(=O)(=O)CC(=O)NC2CCCCC2)c2ccccc21 | -6.5%[46.1 µM] | 6.9% | -12.3%[46.1 µM] | -1.2% | -19.0
CCn1c(=O)c(C(=O)CN2c3ccccc3CC2C)c(N)n(Cc2ccccc2)c1=O (stereo not drawn) | u | u | u | -27.8% | -30.1
C=CCNc1nc(Cl)nc(Nc2ccccc2)n1 | x | -29.5% | x | 37.4% | -0.9
COc1ccc([C@H]2NC(=O)C[C@H]2C(=O)N2CCOCC2)cc1 | x | x | x | x | -14.6
CC(C)OC(=O)c1c(NC(=O)c2ccco2)sc2c1CCCCC2 | 23.1%[46.1 µM] | u | -7.0% | -1.0% | -12.6
CCC(C)NCCOc1ccc(C(C)(C)c2ccccc2)cc1 (stereo not drawn) | u | 10µM* | u | u | u
CCOc1cc(CN2CCN(c3cccc(C(F)(F)F)c3)CC2)ccc1OC | u | -24.5% | -15.3% | x | 30.7
COc1cc(=O)n2c(c1C(=O)N(C)Cc1nonc1C)CCN(Cc1ccc(F)cc1)CC2 | x | x | x | -8.8% | x
Cc1c(N/N=C(\C#N)C(=O)c2ccccc2)c(=O)n(-c2ccccc2)n1C | 11.2µM* | 10µM* | u | -17.4% | -79.1*
O=C(c1nc(-c2ccc(Cl)cc2)n2c1CCCCC2)N1CCN(c2ccccc2)CC1 | x | x | -5.6%[46.1 µM] | u | -6.7
CCOc1cc(CNc2ccc(O)cc2)cc(Br)c1OCc1ccccc1 | u | x | -7.1%[46.1 µM] | u | -104.4*
CCCN1CCN(CCCNC(=O)c2cc3c(=O)n(CC)c4ccccc4c3s2)CC1 | u | x | -21.5%[46.1 µM] | 0.0% | u
O=C(NC1CCN(Cc2ccccc2)CC1)c1ccccc1OCc1ccccc1 | x | 25.1µM* | x | u | -13.8
O=C(Nc1ccccc1)c1cc2c(-c3ccccc3)nn(-c3ccccc3)c2s1 | u | x | -3.4%[46.1 µM] | -13.7% | -31.0
O=C(OCc1nc2scc(-c3ccccc3)c2c(=O)[nH]1)c1cc([N+](=O)[O-])ccc1Cl | 12.7% | -0.1% | -0.3% | 39.8µM* | -24.2
COc1ccc(N2Cc3ccc(OC)c(OC)c3C2=O)cc1 | x | 4.0% | x | 47.0% | 145.9
CCN(CC)c1ccc(NC(=O)OC)cc1 | u | -13.1% | u | -0.1% | 14.5
COc1ccccc1-c1cc2nc(C)c(CCC(=O)NCc3ccc(F)cc3)c(C)n2n1 | -0.5%[46.1 µM] | u | 13.4%[46.1 µM] | -5.6% | -33.6
SMILES | Marburg entry inh | HCV inh | Lassa entry inh | FMDV antiviral | HCMV inh
O=C(NCCc1ccccc1)c1ccc2c(c1)CCN2S(=O)(=O)c1ccc(Cl)cc1 | u | x | u | -22.5% | -14.6
Cc1ccc(S(=O)(=O)N2CCCCC2)cc1NC(=O)c1ccc2ccccc2n1 | u | 10.0% | u | -10.8% | 43.9
COc1nc(N/N=C/c2ccc(-c3ccccc3[N+](=O)[O-])o2)nc(N2CCOCC2)n1 | u | 11.2µM* | 1.4% | -10.8% | 54.6
Cc1ccc(NC(=O)C2CCCN(S(=O)(=O)c3c(C)n[nH]c3C)C2)cc1C (stereo not drawn) | -13.8%[46.1 µM] | x | -14.2%[46.1 µM] | -11.8% | 14.5
COc1ccc(CC(=O)Nc2cc(S(=O)(=O)Nc3ccc(OC)cc3)ccc2OC)cc1 | x | 12.6µM* | x | -24.4% | u
O=C1NC[C@H](CCCCN2CCN(Cc3ccccc3)C(=O)C2=O)N(CC2CCCCC2)C1=O | x | x | x | -22.1% | -21.7
CCOc1ccccc1-n1nnnc1SCC(=O)N(C)C1CCS(=O)(=O)C1 (stereo not drawn) | x | x | x | -20.7% | 29.1
C[C@@H]1CN([C@H](C)CO)C(=O)c2c(c3ccccc3n2C)-c2ccccc2CO[C@@H]1CN(C)S(=O)(=O)c1cccs1 | x | x | x | -24.2% | -80.8*
CC(C)(C)C1CCC(=O)N(CCOc2ccccc2)CC1 (stereo not drawn) | x | 8.4% | x | 54.2% | -11.3
COc1cccc(OC)c1OCCNC[C@@H]1CSc2ccccc2O1 | 25.9µM* | x | x | x | x
O=C(CCc1ccccc1)N/N=C/c1cc(Br)ccc1O | 22.4µM* | 11.2µM* | u | -3.7% | -76.2*
CCOC(=O)c1sc(NC(=O)CN(CC(C)C)CC(C)C)c(C(=O)OCC)c1C | u | -5.3% | -20.2% | 5.9% | -95.2*
CN(c1ccccc1)S(=O)(=O)c1ccc(Cl)c(C(=O)Nc2ccc(N3CCOCC3)cc2)c1 | 3.2%[46.1 µM] | 15.8µM* | u | -14.8% | -24.0
CC1(C)C(=O)C=C(N2CCCCC2)c2ccccc21 | x | x | x | -3.1% | -26.9
O=C(NNC(=O)c1cc2ccccc2[nH]1)OCc1ccccc1 | x | x | x | 28.4% | 7.2
O=C(c1cc2cc(Cl)ccc2[nH]1)N1CCN(Cc2ccc3c(c2)OCO3)CC1 | x | -28.5% | x | -3.9% | -1.6
CCOC(=O)c1ccc2nc(NC(=O)c3cccs3)sc2c1 | 4.47µM* | -22.7% | u | 16.0% | 76.8
O=C(c1ccc(F)cc1)N1CCC(c2nc(-c3ccc(S(=O)(=O)N4CCCC4)cc3)no2)CC1 | 3.6%[46.1 µM] | x | 10.4%[46.1 µM] | u | -11.1
O=C(CSc1ncnc2ccccc12)Nc1cccc(S(=O)(=O)N2CCCC2)c1 | u | 11.5% | 15.6%[46.1 µM] | u | -7.9
COc1cccc(-c2nc(N3CCCCC3C)c3ccccc3n2)c1O (stereo not drawn) | u | 8.91µM* | 18.4% | -26.6% | 114.8
CC(=O)c1ccc(N2CCN(C(=O)CCC(=O)Nc3ccc4nc(N5CCCCC5)cc(C)c4c3)CC2)cc1 | 26.1%[46.1 µM] | x | 20.0%[46.1 µM] | 0.0% | 9.1
CC1C(=O)N2CCCc3cc(NC(=O)C4CC4)cc1c32 (stereo not drawn) | 3.9% | 1.8%[8.37 µM] | -3.3% | 3.2% | 3.7
COc1ccccc1CCc1nc2ccccc2n1C1CCN(C(=O)c2cc(C)nn2C)CC1 | x | x | x | -7.3% | x
N#Cc1c2n(c3c(=S)nc[nH]c13)CCCCC2 | -6.0% | 11.8% | 12.6% | -25.9% | -74.7*
O=[N+]([O-])c1cnccc1Nc1cccc(F)c1 | u | u | 3.7% | -7.2% | -10.7
SMILES | Marburg entry inh | HCV inh | Lassa entry inh | FMDV antiviral | HCMV inh
COc1ccc(CCN2C(=O)C3C4C=CC(C3C2=O)C2C(=O)N(CCc3ccc(OC)c(OC)c3)C(=O)C42)cc1OC (stereo not drawn) | -6.7% | 4.47µM* | u | u | -94.2*
C[C@H]1CCC/C=C/C2C[C@H](O)CC2[C@H](O)/C=C/C(=O)O1 (stereo partly drawn) | 0.366µM* | u | 1.16µM* | -24.5% | x
O=C(Nc1nc(-c2ccccc2)cs1)c1ccc(N2CCOCC2)c([N+](=O)[O-])c1 | u | 3.55µM* | u | u | x
O=C1C2ON(c3ccccc3)C(c3ccncc3)C2C(=O)N1c1ccc(N2CCOCC2)cc1 (stereo not drawn) | -6.8% | u | x | -1.9% | -74.9*
COc1ccc(N2CCc3c(C)nc4c(OC)cc(OC)cc4c32)cc1 | u | 12.6µM* | u | u | -107.8*
COc1ccc(-c2nc3sc(CCNC(=O)c4cc(Cl)ccc4OC)c(C)n3n2)cc1 | x | x | u | 17.7% | 93.6
O=S(=O)(c1ccc(-c2ccccc2)cc1)N1CCCCC1 | 5.2% | u | -13.7% | -6.5% | 17.4
